In the library only some 4% were active in any assay of this set; here they are far more common.
TROY NFkB inh = inhibitors of TROY-driven NF-kB signaling, primary screen, Q293 LMP1-TROYcd cells, NF-kB luciferase, uHTS; Q293 LMP1-TROYcd NF-kB luciferase reporter, 4 h; inhibition, % at 10 µM; actives 0.98% (n = 360,000);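 active means compounds whose plate-normalised and pattern-corrected inhibition of the luciferase reporter signal at the single screening dose is 50% or more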
Peg3 prom inh-1 = Peg3 promoter-driven luciferase inhibitors, primary screen, cell-based, HeLa, luciferase luminescence | HeLa PEG-Prom luciferase reporter, overnight | inhibition, % at 20 µM | AID 588405, 2011 | actives 1.7% (n = 360,000);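 active means inhibition of at least 50% at 20 µM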
KKLEB tox = cytotoxicity in KKLEB CF airway cells, primary screen, cytotoxicity control for CF NF-kB inhibitor project, cell-based, uHTS, fluorescence assay plates. AID 602141, 2011. actives 0.36% (n = 360,000). KKLEB CF airway cells viability, ATPlite luminescence, overnight; active compounds read low; cells stimulated with P. aeruginosa culture filtrate. activity change (cytotoxicity), % at 5 µM;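 active means corrected activity change at or below -50% at 5 µM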
TWEAK Fn14 block = inhibitors of TWEAK-Fn14 signaling, primary screen, luciferase reporter cells, uHTS | TWEAK-stimulated Fn14 reporter cells, luciferase luminescence, 8 h | actives 2% (n = 360,000) | AID 1159606, 2016 | inhibition, % at 10 µM; in the data active means inhibition above about 50%
HIF-2a inh = HIF-2a reporter inhibitors, primary screen, luminescence, 786-0 RCC cells. 786-0 RCC cells HIF-2a reporter, luciferase luminescence, overnight. inhibition, % at 18.8 µM. actives 0.72% (n = 360,000);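 active means inhibition of the luminescence signal of 40% or more relative to plate controls, in a single-dose primary screen at 18.75 µM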
CF NFkB block = inhibitors of PAF-induced NF-kB signaling, primary screen, cell-based, GFP fluorescence, uHTS; KKLEB NF-kB-GFP reporter, GFP fluorescence overnight; inhibition, % at 5 µM; actives 0.86% (n = 360,000);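 active means at least 50% inhibition at 5 µM, scaled per plate between neutral and stimulator controls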;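 further: PAF is a Pseudomonas aeruginosa culture filtrate used as stimulus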
Peg3 prom inh-2 = Peg3 promoter reporter inhibitors, retest, confirmation, cell-based, HeLa, luciferase reporter, single concentration. shares compounds with Peg3 prom inh-1. HeLa PEG-Prom luciferase reporter, luminescence, overnight. inhibition, % at 20 µM. actives 84% (n = 1,300). AID 602417, 2012;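 active means at 20 µM dose, 40% or more inhibition averaged across four replicates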
Numbers stand for hits; – = inactive; · = no result given; ! = a repeat was not active.

SMILES	TROY NFkB inh	Peg3 prom inh-1	KKLEB tox	TWEAK Fn14 block	HIF-2a inh	CF NFkB block	Peg3 prom inh-2
CCN(c1ccccc1)S(=O)(=O)c1cccc(C(=O)NCC(c2ccco2)N2CCCCC2)c1 (configuration not stated)	–	–	–	–	–	–	·
CC(=O)CCc1ccc(Oc2nc(-c3cccnc3)nc3ccccc23)cc1	–	66	–	–	–	–	–
COc1ccc(C(=O)NC(=O)Nc2cc(C)ccn2)cc1	79	72	-55	97	–	–	–
COCCn1c(=NC(=O)c2ccc(S(=O)(=O)N3CCc4ccccc4C3)cc2)sc2cc(S(N)(=O)=O)ccc21	–	–	–	–	–	–	·
c1ccc(-c2nnsc2-c2ncc[nH]2)cc1	–	–	–	–	–	–	·
COc1cccc(C(=O)c2sc(NC(C)C)nc2N)c1	–	105.1	–	–	–	77.7	76.3
COc1ccc(C[C@H]2CN3C(=NC[C@@H]3Cc3ccc(O)cc3)N2C[C@H](C)NC(=O)CCC2CCCCC2)cc1	–	63	–	–	–	–	–
CC(=O)CSc1cc(-c2ccccc2)nc2ncnn12	–	–	–	–	–	–	·
Nc1ccc(S(=O)(=O)NN=Cc2ccccc2[N+](=O)[O-])cc1	–	–	–	–	–	–	·
COc1ccc(NC(=O)C2(C)Cc3c(-c4ccc(N(C)C)cc4)ccnc3O2)cc1OC (configuration not stated)	–	–	–	–	–	–	·
COc1ccc(C(=O)/C=C/Nc2ccc(S(N)(=O)=O)cc2)cc1OC	–	–	–	–	–	–	·
c1ccc(-c2nc(-c3ccccn3)no2)cc1	73.3	75.9	–	93.8	–	–	46.4
Cc1ccc(-c2nc(-c3ccccn3)no2)cc1Cl	82.1	92.9	-67.0	103.7	76.6	–	71.9
CCCCCCCCN1C(=O)[C@H](CC(=O)N2CCN(C(=O)c3ccco3)CC2)C[C@@]2(C(=O)OCC)CCCC=C12	–	·	·	–	–	·	·
CCCC(=O)Nc1c(-c2cccc(C)c2)c(=O)c2ccccc2n1C	–	–	–	–	–	–	·
CC(C)(C)c1cc(/C=C2\NC(=O)NC2=O)cc(C(C)(C)C)c1O	–	–	–	–	–	–	·
CN1CCN(CCNC(=O)c2ccc3nc(-c4ccc(F)cc4)c(-c4ccc(F)cc4)nc3c2)CC1	–	74	–	–	–	–	90
CSc1ccc2c(c1)C(N1CCN(C)CC1)Cc1ccccc1S2 (configuration not stated)	–	82!	–	–	–	–	84
Cc1cc(C(=O)CN2C(=O)c3ccccc3S2(=O)=O)c(C)n1-c1ccccc1	–	93	–	94	86	–	93
CSc1ccc(Cn2c(C)c(C(=O)NCc3cccc(Cl)c3)sc2=O)cc1	–	–	–	–	–	–	·
CC(C)C(=O)Nc1ncc(Cc2ccccc2Cl)s1	–	–	–	–	–	–	·
C/C(=N\NC(=O)c1nnn(-c2nonc2N)c1CN(C)c1ccccc1)c1ccccc1O	–	50.5	–	–	–	–	70.6
COCCNC(=O)Cn1nc(-c2ccccc2C)ccc1=O	–	–	–	–	–	–	·
Cc1nc2c(OCCOc3ccc(F)cc3)cccn2c1N(C)C(=O)CCC1CCCC1	–	–	–	–	–	–	·
CC(C)(C)c1ccc(C(=O)N2CCN(C(=O)c3cccs3)CC2)cc1	–	–	–	–	–	–	·
COC(=O)C[C@@H]1C=C[C@H](NS(=O)(=O)c2cccc(F)c2)[C@@H](CO)O1	·	·	·	·	–	·	·
Cc1cccc(NC(=O)c2oc3ccc(S(=O)(=O)N4CCOCC4)cc3c2C)c1C	–	54	–	–	–	–	56
CCN(CCN(C)C)C(=O)C1CCN(S(=O)(=O)c2c(C)noc2/C=C/c2ccccc2F)CC1	–	90.0	–	–	–	–	51.2
O=C(CCCN1C(=O)/C(=C/c2ccco2)SC1=S)Nc1ccccc1C(=O)O	–	–	–	–	–	–	·

Screening data from PubChem.
